Measurements reported in the supplement of paper PMC6522484.
± gives the standard deviation of the averaged measurements.

How the values were obtained:
DLD1 [1] = test: cell viability (CellTiter-Glo) relative to plate median (fraction of plate median); higher = more viable cells; conditions: 5 µM; treatment time 24 h; reporter: 7TFP
Procedure, shortened: (§1)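 Each entry is a luminescence signal normalised to the plate median, averaged over independent replicates. The replicate count was two, and the cells were colorectal cancer lines with stable lentiviral TCF/Wnt firefly luciferase reporters exposed to library compounds at a final 5 µM for 24 h. Firefly luciferase and CellTiterGlo were measured on parallel plates.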

HCT116 = test: as above; conditions: 5 µM; treatment time 24 h; reporter: TCF4/Wnt
Procedure, shortened: as §1

SW480 [2] = test: as above; conditions: 5 µM; treatment time 24 h; reporter: 7TFP
Procedure, shortened: as §1

DLD1 [3] = test: TCF/Wnt firefly luciferase reporter signal relative to plate median (fraction of plate median); higher = higher Wnt reporter signal; conditions: 5 µM; treatment time 24 h; reporter: 7TFP
Procedure, shortened: as §1

SW480 [4] = test: as above; conditions: 5 µM; treatment time 24 h; reporter: 7TFP
Procedure, shortened: as §1

## CC(=O)Oc1ccc(C(c2ccc(OC(C)=O)cc2)c2ccccn2)cc1
DLD1 [1]
  cell viability: 0.806 ± 0.057
HCT116
  cell viability: 0.931 ± 0.15
SW480 [2]
  cell viability: 1.1 ± 0.092
DLD1 [3]
  TCF/Wnt firefly luciferase reporter signal: 0.65 ± 0.098
SW480 [4]
  TCF/Wnt firefly luciferase reporter signal: 1.03 ± 0.085

## CC(C)=CCc1c(O)cc(C)oc1=O
DLD1 [1]
  cell viability: 1.05 ± 0.17
HCT116
  cell viability: 1.07 ± 0.12
SW480 [2]
  cell viability: 1.055 ± 0.0071
DLD1 [3]
  TCF/Wnt firefly luciferase reporter signal: 1.06 ± 0.1
SW480 [4]
  TCF/Wnt firefly luciferase reporter signal: 1.03 ± 0.071

## CCCc1cc(C(N)=S)ccn1
DLD1 [1]
  cell viability: 0.972 ± 0.022
HCT116
  cell viability: 1.05 ± 0.021
SW480 [2]
  cell viability: 0.976 ± 0.063
DLD1 [3]
  TCF/Wnt firefly luciferase reporter signal: 1.015 ± 0.0071
SW480 [4]
  TCF/Wnt firefly luciferase reporter signal: 1.04 ± 0.021

## C[C@]12CC[C@@H]3c4ccc(O)cc4CC[C@H]3[C@@H]1CC[C@@H]2O
DLD1 [1]
  cell viability: 0.914 ± 0.11
HCT116
  cell viability: 1.01 ± 0.098
SW480 [2]
  cell viability: 0.949 ± 0.024
DLD1 [3]
  TCF/Wnt firefly luciferase reporter signal: 1.07 ± 0.092
SW480 [4]
  TCF/Wnt firefly luciferase reporter signal: 1.02 ± 0.021

## O=c1cc(-c2ccc(O)cc2)oc2cc(O)cc(O)c12
DLD1 [1]
  cell viability: 0.982 ± 0.026
HCT116
  cell viability: 1.07 ± 0.028
SW480 [2]
  cell viability: 1.02 ± 0.014
DLD1 [3]
  TCF/Wnt firefly luciferase reporter signal: 1.105 ± 0.0071
SW480 [4]
  TCF/Wnt firefly luciferase reporter signal: 1.03 ± 0.05

## CC(=O)Oc1c(C)cccc1C(=O)O
DLD1 [1]
  cell viability: 0.9705 ± 0.0064
HCT116
  cell viability: 0.966 ± 0.039
SW480 [2]
  cell viability: 1.02 ± 0.063
DLD1 [3]
  TCF/Wnt firefly luciferase reporter signal: 0.884 ± 0.13
SW480 [4]
  TCF/Wnt firefly luciferase reporter signal: 0.979 ± 0.087

## O=C(OCc1ccccc1)c1ccccc1
DLD1 [1]
  cell viability: 1.03 ± 0.035
HCT116
  cell viability: 0.996 ± 0.062
SW480 [2]
  cell viability: 0.928 ± 0.029
DLD1 [3]
  TCF/Wnt firefly luciferase reporter signal: 0.954 ± 0.14
SW480 [4]
  TCF/Wnt firefly luciferase reporter signal: 0.999 ± 0.1

## CC(=O)OCC(=O)[C@@]1(O)CC[C@H]2[C@@H]3CC[C@@H]4C[C@H](O)CC[C@]4(C)[C@H]3C(=O)C[C@@]21C
DLD1 [1]
  cell viability: 0.905 ± 0.11
HCT116
  cell viability: 1 ± 0.071
SW480 [2]
  cell viability: 0.939 ± 0.011
DLD1 [3]
  TCF/Wnt firefly luciferase reporter signal: 0.968 ± 0.036
SW480 [4]
  TCF/Wnt firefly luciferase reporter signal: 0.885 ± 0.019

## CC(=O)OCC(=O)[C@@]1(O)[C@H](C)C[C@H]2[C@@H]3CCC4=CC(=O)C=C[C@]4(C)[C@@]3(F)[C@@H](O)C[C@@]21C
DLD1 [1]
  cell viability: 1.06 ± 0.085
HCT116
  cell viability: 0.952 ± 0.054
SW480 [2]
  cell viability: 1.02 ± 0.088
DLD1 [3]
  TCF/Wnt firefly luciferase reporter signal: 0.958 ± 0.037
SW480 [4]
  TCF/Wnt firefly luciferase reporter signal: 0.969 ± 0.044

## COc1ccc(-c2oc3cc(OC)c(OC)c(OC)c3c(=O)c2OC)cc1OC
DLD1 [1]
  cell viability: 0.952 ± 0.028
HCT116
  cell viability: 1.1 ± 0.014
SW480 [2]
  cell viability: 1.06 ± 0.092
DLD1 [3]
  TCF/Wnt firefly luciferase reporter signal: 0.986 ± 0.049
SW480 [4]
  TCF/Wnt firefly luciferase reporter signal: 1.06 ± 0.17

## O=C(O)/C=C/C=C/c1ccccc1
DLD1 [1]
  cell viability: 0.976 ± 0.16
HCT116
  cell viability: 0.9625 ± 0.0092
SW480 [2]
  cell viability: 0.98 ± 0.0057
DLD1 [3]
  TCF/Wnt firefly luciferase reporter signal: 0.906 ± 0.028
SW480 [4]
  TCF/Wnt firefly luciferase reporter signal: 0.729 ± 0.071

## CCCCOc1ccc(OCCCN2CCOCC2)cc1
DLD1 [1]
  cell viability: 0.904 ± 0.086
HCT116
  cell viability: 0.976 ± 0.077
SW480 [2]
  cell viability: 0.975 ± 0.011
DLD1 [3]
  TCF/Wnt firefly luciferase reporter signal: 0.993 ± 0.11
SW480 [4]
  TCF/Wnt firefly luciferase reporter signal: 1.06 ± 0.014

## NCCCC[C@H](NC(=O)[C@H](Cc1ccc(O)cc1)NC(=O)[C@@H](N)CCCCN)C(=O)O
DLD1 [1]
  cell viability: 1.04 ± 0.064
HCT116
  cell viability: 0.967 ± 0.042
SW480 [2]
  cell viability: 1.06 ± 0.035
DLD1 [3]
  TCF/Wnt firefly luciferase reporter signal: 1.05 ± 0.095
SW480 [4]
  TCF/Wnt firefly luciferase reporter signal: 1.03

## C#CC1(O)CC[C@H]2[C@@H]3CCC4=CC(=O)CC[C@@H]4[C@H]3CC[C@@]21CC (mixture of isomers)
DLD1 [1]
  cell viability: 0.925 ± 0.0014
HCT116
  cell viability: 0.875 ± 0.018
SW480 [2]
  cell viability: 0.957 ± 0.026
DLD1 [3]
  TCF/Wnt firefly luciferase reporter signal: 1.14 ± 0.028
SW480 [4]
  TCF/Wnt firefly luciferase reporter signal: 1.14 ± 0.035

## CC1(C)CC2C1CC[C@]1(C)CCC3C(C(=O)O)CC(=O)O[C@@]32C1 (stereo not given in full) [3-HYDROXY-4-(SUCCIN-2-YL)-CARYOLANE delta-LACTONE]
DLD1 [1]
  cell viability: 1.01 ± 0.088
HCT116
  cell viability: 0.9705 ± 0.00071
SW480 [2]
  cell viability: 0.962 ± 0.035
DLD1 [3]
  TCF/Wnt firefly luciferase reporter signal: 1.07 ± 0.085
SW480 [4]
  TCF/Wnt firefly luciferase reporter signal: 0.986 ± 0.021

## CO/N=C(\C(=O)N[C@@H]1C(=O)N2C(C(=O)O)=C(COC(N)=O)CS[C@H]12)c1ccco1
DLD1 [1]
  cell viability: 0.915 ± 0.088
HCT116
  cell viability: 0.949 ± 0.023
SW480 [2]
  cell viability: 0.938 ± 0.027
DLD1 [3]
  TCF/Wnt firefly luciferase reporter signal: 0.976 ± 0.1
SW480 [4]
  TCF/Wnt firefly luciferase reporter signal: 1.13 ± 0.028

## Nc1ccc(S(=O)(=O)Nc2ccccn2)cc1
DLD1 [1]
  cell viability: 0.971 ± 0.11
HCT116
  cell viability: 0.949 ± 0.067
SW480 [2]
  cell viability: 0.981 ± 0.055
DLD1 [3]
  TCF/Wnt firefly luciferase reporter signal: 1.12 ± 0.028
SW480 [4]
  TCF/Wnt firefly luciferase reporter signal: 0.915 ± 0.076

## CC1(C)CC23C(=O)CCC(O)C2(C)CCC13 (stereo not given)
DLD1 [1]
  cell viability: 1.05 ± 0.15
HCT116
  cell viability: 1.065 ± 0.0071
SW480 [2]
  cell viability: 1.01 ± 0.049
DLD1 [3]
  TCF/Wnt firefly luciferase reporter signal: 0.942 ± 0.11
SW480 [4]
  TCF/Wnt firefly luciferase reporter signal: 1.04 ± 0.074

## CCC(=O)OC1[C@@H]2CC3=C4CC(=O)O[C@@H](c5ccoc5)[C@]4(C)CCC3[C@@](C)(C2=O)[C@@H](CC(=O)OC)C1(C)C (stereo not given in full)
DLD1 [1]
  cell viability: 0.932 ± 0.087
HCT116
  cell viability: 1.03 ± 0.046
SW480 [2]
  cell viability: 1 ± 0.027
DLD1 [3]
  TCF/Wnt firefly luciferase reporter signal: 0.969 ± 0.012
SW480 [4]
  TCF/Wnt firefly luciferase reporter signal: 0.979 ± 0.19

## C[C@@H]1CC[C@@]2(OC1)O[C@H]1C[C@H]3[C@@H]4CC=C5C[C@@H](O)CC[C@]5(C)[C@H]4CC[C@]3(C)[C@H]1[C@@H]2C
DLD1 [1]
  cell viability: 1.01 ± 0.14
HCT116
  cell viability: 0.973 ± 0.025
SW480 [2]
  cell viability: 0.93 ± 0.046
DLD1 [3]
  TCF/Wnt firefly luciferase reporter signal: 0.89 ± 0.063
SW480 [4]
  TCF/Wnt firefly luciferase reporter signal: 0.998 ± 0.06

## NCC(O)CC(=O)O (stereo not given)
DLD1 [1]
  cell viability: 1.035 ± 0.0071
HCT116
  cell viability: 1.04 ± 0.09
SW480 [2]
  cell viability: 0.965 ± 0.028
DLD1 [3]
  TCF/Wnt firefly luciferase reporter signal: 1.04 ± 0.035
SW480 [4]
  TCF/Wnt firefly luciferase reporter signal: 1.07 ± 0.035

## CC1=CC2C(CC1=O)C(C)=CCC2C(C)C (stereo not given)
DLD1 [1]
  cell viability: 0.983 ± 0.095
HCT116
  cell viability: 0.971 ± 0.084
SW480 [2]
  cell viability: 1 ± 0.012
DLD1 [3]
  TCF/Wnt firefly luciferase reporter signal: 0.987 ± 0.1
SW480 [4]
  TCF/Wnt firefly luciferase reporter signal: 0.945 ± 0.19

## Cc1cccc(N(C)C(=S)Oc2ccc3ccccc3c2)c1
DLD1 [1]
  cell viability: 1.07 ± 0.028
HCT116
  cell viability: 1.09 ± 0.099
SW480 [2]
  cell viability: 0.987 ± 0.018
DLD1 [3]
  TCF/Wnt firefly luciferase reporter signal: 0.897 ± 0.07
SW480 [4]
  TCF/Wnt firefly luciferase reporter signal: 0.95 ± 0.04

## CCCCCCCCNC(C)C(O)c1ccc(SC(C)C)cc1 (stereo not given)
DLD1 [1]
  cell viability: 0.978 ± 0.021
HCT116
  cell viability: 1.05 ± 0.042
SW480 [2]
  cell viability: 1.02 ± 0.03
DLD1 [3]
  TCF/Wnt firefly luciferase reporter signal: 1.08 ± 0.099
SW480 [4]
  TCF/Wnt firefly luciferase reporter signal: 1.09 ± 0.085

## Oc1ccc(Cl)c2cccnc12
DLD1 [1]
  cell viability: 1.025 ± 0.0071
HCT116
  cell viability: 0.988 ± 0.032
SW480 [2]
  cell viability: 1.02 ± 0.021
DLD1 [3]
  TCF/Wnt firefly luciferase reporter signal: 0.935 ± 0.069
SW480 [4]
  TCF/Wnt firefly luciferase reporter signal: 1.09 ± 0.042

## CCCCCNC(=N)N/N=C/c1c[nH]c2ccc(OC)cc12
DLD1 [1]
  cell viability: 0.877 ± 0.1
HCT116
  cell viability: 0.964 ± 0.031
SW480 [2]
  cell viability: 1.045 ± 0.0071
DLD1 [3]
  TCF/Wnt firefly luciferase reporter signal: 1.1 ± 0.028
SW480 [4]
  TCF/Wnt firefly luciferase reporter signal: 1.045 ± 0.0071

## C=C1CCC2C(CC2(C)C)C(=O)CCC1O (stereo not given)
DLD1 [1]
  cell viability: 0.969 ± 0.037
HCT116
  cell viability: 0.962 ± 0.023
SW480 [2]
  cell viability: 0.97 ± 0.0014
DLD1 [3]
  TCF/Wnt firefly luciferase reporter signal: 0.932 ± 0.025
SW480 [4]
  TCF/Wnt firefly luciferase reporter signal: 0.9285 ± 0.0064

## O=C(Nc1ccccc1)Nc1ccccc1
DLD1 [1]
  cell viability: 1.02 ± 0.13
HCT116
  cell viability: 0.996 ± 0.048
SW480 [2]
  cell viability: 1.05 ± 0.092
DLD1 [3]
  TCF/Wnt firefly luciferase reporter signal: 1.2 ± 0.11
SW480 [4]
  TCF/Wnt firefly luciferase reporter signal: 1.01 ± 0.04

## C[C@H](CS)C(=O)N1CCC[C@H]1C(=O)O
DLD1 [1]
  cell viability: 1.04 ± 0.097
HCT116
  cell viability: 1.02 ± 0.1
SW480 [2]
  cell viability: 1.09 ± 0.014
DLD1 [3]
  TCF/Wnt firefly luciferase reporter signal: 1.04 ± 0.042
SW480 [4]
  TCF/Wnt firefly luciferase reporter signal: 1.06 ± 0.021

## C[C@H]1[C@H]2CC[C@H]3[C@@H]4CC=C5C[C@@H](N(C)C)CC[C@]5(C)[C@H]4CC[C@]23CN1C
DLD1 [1]
  cell viability: 0.896 ± 0.0042
HCT116
  cell viability: 0.783 ± 0.14
SW480 [2]
  cell viability: 0.984 ± 0.021
DLD1 [3]
  TCF/Wnt firefly luciferase reporter signal: 0.9855 ± 0.00071
SW480 [4]
  TCF/Wnt firefly luciferase reporter signal: 1.05
